Data as given in PubChem BioAssay AID1159580 (chemical genetic matrix, 2015).
About 2,000 (36%) of roughly 5,500 compounds were called active. Another 18% or so got no clear call; they are omitted. No stated cut-off is given here; in the data, active means normalized growth mostly below about 0.91 (no sharp cut-off); inconclusive means no clear call, values can overlap the other calls; inactive means mostly above about 0.92. The list shows a part of the results.

Assay: chemical genetic growth profiling, strain panel (AID 1159580);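 further: tested at 20 µM; growth read once vehicle control cultures reached saturation at 30 °C; 1 = growth at the plate median or of vehicle wells; lower values mean less growth of the strain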
Settings: growth OD

Measured: normalized growth

COC(=O)[C@]1(C)CCC[C@]2(C)c3ccc(C(C)C)cc3C(=O)CC12 (stereo partly drawn)
active: S. cerevisiae deletion strains, locus YOR270C, strain vph1, active compounds read low 0.673
inactive: S. cerevisiae deletion strains, locus YJL187C, strain SWE1, active compounds read low 0.956 | S. cerevisiae deletion strains, locus YJR043C, strain POL32, active compounds read low 1.03 | S. cerevisiae deletion strains, locus YJR075W, strain HOC1, active compounds read low 0.914 | S. cerevisiae deletion strains, locus YKL009W, strain mrt4, active compounds read low 0.942 | S. cerevisiae deletion strains, locus YKL068W, active compounds read low 0.984 | S. cerevisiae deletion strains, locus YKL160W, strain elf1, active compounds read low 0.983 | S. cerevisiae deletion strains, locus YKL190W, strain CNB1, active compounds read low 0.967 | S. cerevisiae deletion strains, locus YKR001C, strain vps1, active compounds read low 1.01 | S. cerevisiae deletion strains, locus YKR026C, strain gcn3, active compounds read low 0.975 | S. cerevisiae deletion strains, locus YKR091W, strain srl3, active compounds read low 0.96 | S. cerevisiae deletion strains, locus YLL001W, strain dnm1, active compounds read low 0.986 | S. cerevisiae deletion strains, locus YLL026W, active compounds read low 0.964 | S. cerevisiae deletion strains, locus YLL041C, strain sdh2, active compounds read low 0.958 | S. cerevisiae deletion strains, locus YLR027C, strain aat2, active compounds read low 0.956 | S. cerevisiae deletion strains, locus YLR039C, strain RIC1, active compounds read low 0.978 | S. cerevisiae deletion strains, locus YLR058C, strain SHM2, active compounds read low 0.986 | S. cerevisiae deletion strains, locus YLR102C, strain apc9, active compounds read low 1.01 | S. cerevisiae deletion strains, locus YLR221C, strain rsa3, active compounds read low 1 | S. cerevisiae deletion strains, locus YLR258W, strain gsy2, active compounds read low 0.973 | S. cerevisiae deletion strains, locus YLR262C, strain YPT6 (second series), active compounds read low 0.897 | S. cerevisiae deletion strains, locus YLR262C, strain YPT6, active compounds read low 0.925 | S. cerevisiae deletion strains, locus YLR268W, strain sec22, active compounds read low 0.955 | S. cerevisiae deletion strains, locus YLR320W, strain mms22, active compounds read low 0.991 | S. cerevisiae deletion strains, locus YLR330W, strain CHS5, active compounds read low 0.997 | S. cerevisiae deletion strains, locus YLR342W, strain FKS1 (second series), active compounds read low 0.937 | S. cerevisiae deletion strains, locus YLR342W, strain FKS1, active compounds read low 0.958 | S. cerevisiae deletion strains, locus YLR357W, strain rsc2, active compounds read low 0.989 | S. cerevisiae deletion strains, locus YLR370C, strain arc18, active compounds read low 0.949 | S. cerevisiae deletion strains, locus YLR371W, strain rom2, active compounds read low 1.01 | S. cerevisiae deletion strains, locus YLR384C, strain iki3, active compounds read low 0.96 | S. cerevisiae deletion strains, locus YLR418C, strain cdc73, active compounds read low 0.865 | S. cerevisiae deletion strains, locus YML016C, strain PPZ1, active compounds read low 0.979 | S. cerevisiae deletion strains, locus YML032C, strain rad52, active compounds read low 1.03 | S. cerevisiae deletion strains, locus YML120C, strain ndi1, active compounds read low 0.965 | S. cerevisiae deletion strains, locus YML124C, strain tub3, active compounds read low 0.991 | S. cerevisiae deletion strains, locus YMR058W, strain fet3, active compounds read low 0.969 | S. cerevisiae deletion strains, locus YMR078C, strain ctf18, active compounds read low 1 | S. cerevisiae deletion strains, locus YMR125W, strain sto1, active compounds read low 0.964 | S. cerevisiae deletion strains, locus YMR129W, active compounds read low 0.956 | S. cerevisiae deletion strains, locus YMR205C, strain PFK2, active compounds read low 0.934 | S. cerevisiae deletion strains, locus YMR223W, strain ubp8, active compounds read low 1.02 | S. cerevisiae deletion strains, locus YMR231W, strain pep5, active compounds read low 0.974 | S. cerevisiae deletion strains, locus YMR263W, strain SAP30, active compounds read low 0.961 | S. cerevisiae deletion strains, locus YMR307W, strain GAS1, active compounds read low 0.953 | S. cerevisiae deletion strains, locus YNL067W, strain RPL9B, active compounds read low 0.936 | S. cerevisiae deletion strains, locus YNL071W, strain lat1, active compounds read low 0.952 | S. cerevisiae deletion strains, locus YNL128W, strain TEP1, active compounds read low 0.964 | S. cerevisiae deletion strains, locus YNL153C, strain GIM3, active compounds read low 0.982 | S. cerevisiae deletion strains, locus YNL209W, strain ssb2, active compounds read low 0.992 | S. cerevisiae deletion strains, locus YNL233W, strain BNI4, active compounds read low 0.971 | S. cerevisiae deletion strains, locus YNL248C, strain rpa49, active compounds read low 0.962 | S. cerevisiae deletion strains, locus YNL250W, strain rad50, active compounds read low 0.99 | S. cerevisiae deletion strains, locus YNL271C, strain bni1, active compounds read low 1.01 | S. cerevisiae deletion strains, locus YNL298W, strain CLA4, active compounds read low 1.01 | S. cerevisiae deletion strains, locus YNL307C, strain MCK1, active compounds read low 0.985 | S. cerevisiae deletion strains, locus YNL322C, strain KRE1 (second series), active compounds read low 0.954 | S. cerevisiae deletion strains, locus YNL322C, strain KRE1, active compounds read low 0.979 | S. cerevisiae deletion strains, locus YNR049C, strain mso1, active compounds read low 0.964 | S. cerevisiae deletion strains, locus YNR052C, strain pop2, active compounds read low 1.04 | S. cerevisiae deletion strains, locus YOL006C, strain TOP1, active compounds read low 0.828 | S. cerevisiae deletion strains, locus YOL012C, strain htz1 1.22 | S. cerevisiae deletion strains, locus YOL147C, strain pex11, active compounds read low 1 | S. cerevisiae deletion strains, locus YOR001W, strain rrp6, active compounds read low 0.987 | S. cerevisiae deletion strains, locus YOR061W, strain CKA2, active compounds read low 0.977 | S. cerevisiae deletion strains, locus YOR069W, strain VPS5, active compounds read low 0.996 | S. cerevisiae deletion strains, locus YOR070C, strain gyp1, active compounds read low 0.988 | S. cerevisiae deletion strains, locus YOR080W, strain dia2, active compounds read low 0.965 | S. cerevisiae deletion strains, locus YOR083W, strain WHI5, active compounds read low 0.996 | S. cerevisiae deletion strains, locus YOR106W, strain vam3, active compounds read low 0.965 | S. cerevisiae deletion strains, locus YOR136W, strain idh2, active compounds read low 1.02 | S. cerevisiae deletion strains, locus YOR144C, strain elg1, active compounds read low 0.998 | S. cerevisiae deletion strains, locus YOR184W, strain ser1, active compounds read low 0.982 | S. cerevisiae deletion strains, locus YOR265W, strain rbl2, active compounds read low 0.969 | S. cerevisiae deletion strains, locus YOR290C, strain snf2, active compounds read low 0.949 | S. cerevisiae deletion strains, locus YOR316C, strain cot1, active compounds read low 0.998 | S. cerevisiae deletion strains, locus YPL051W, strain arl3, active compounds read low 0.984 | S. cerevisiae deletion strains, locus YPL055C, strain LGE1, active compounds read low 0.868 | S. cerevisiae deletion strains, locus YPL078C, strain atp4, active compounds read low 0.968 | S. cerevisiae deletion strains, locus YPL106C, strain sse1, active compounds read low 0.989 | S. cerevisiae deletion strains, locus YPL240C, strain hsp82, active compounds read low 0.968 | S. cerevisiae deletion strains, locus YPL241C, strain CIN2, active compounds read low 0.974 | S. cerevisiae deletion strains, locus YPR119W, strain clb2, active compounds read low 0.993 | S. cerevisiae deletion strains, locus YPR141C, strain kar3, active compounds read low 0.981 | S. cerevisiae deletion strains, locus YPR163C, strain tif3, active compounds read low 1 | S. cerevisiae deletion strains, locus YPR167C, strain met16, active compounds read low 0.994 | S. cerevisiae deletion strains, strain wtn01, active compounds read low 0.978 | S. cerevisiae strains, strain wild type, active compounds read low 0.993
